Measurements from PubChem BioAssay (EPA / NIEHS).
Several values for one entry are separate records, joined by “and”; a condition that tells them apart may be missing. Equal entries are not always repeated. More than one record can exist for a structure, and the calls need not agree. Activity calls are given as the source filed them. The calls were made as follows: active = hit-call score of the fitted dose curve at least 0.9, where 1 is the maximum; inactive = score below 0.9.

Key:
[1] = target: Transcription factor E2F1 (Homo sapiens) (UniProt Q01094); assay: ATG_E2F_CIS: Attagene CIS-FACTORIAL HepG2 Assay for human E2F Transcription Factor 1 (AID 2282935); conditions: HepG2 Attagene cis-reporter, E2F reporter RNA transcripts; actives raise or lower the signal
In short: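 In this cis-factorial format, endogenous factor activity drives transfected reporters in HepG2; transcripts collected at 24 h are quantified by fluorescence after RT-PCR and capillary separation.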

[2] = ATG_E_Box_CIS: Attagene CIS-FACTORIAL HepG2 Assay for human Enhancer Box (E-box) (AID 2282936); conditions: HepG2 E-box cis-reporter transcription, actives raise or lower the signal
In short: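 Measured 24 h post-dosing in HepG2 cells transfected with multiple cis-regulated reporter units, signal being reporter mRNA induction detected by fluorescent RT-PCR with capillary electrophoresis; gain or loss fitted against DMSO.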

[3] = ATG_M_61_CIS: Attagene CIS-FACTORIAL HepG2 Assay for M61 Transcription Factor (Internal Marker) (AID 2282937); conditions: HepG2 Attagene CIS-FACTORIAL M61 internal marker reporter; actives raise or lower the signal
In short: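 Readout: fluorescent reporter mRNA fragments resolved by capillary electrophoresis after RT-PCR. Transiently transfected human HepG2 cells carried MRTU constructs reporting endogenous TF activity; 24 h chemical exposure; gain or loss of signal fitted relative to DMSO.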

[4] = ATG_EGR_CIS: Attagene CIS-FACTORIAL HepG2 Assay for human Early Growth Response 1 (EGR1) (AID 2282938); conditions: HepG2 Attagene CIS-FACTORIAL EGR reporter mRNA; actives raise or lower the signal
In short: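 Read-out: fluorescent reporter-mRNA fragments resolved by capillary electrophoresis after RT-PCR, 24 h post-dose in transiently transfected HepG2. Endogenous transcription-factor activity reported via cis-element-regulated reporter units; gain or loss fitted relative to DMSO.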

[5] = ATG_M_19_CIS: Attagene CIS-FACTORIAL HepG2 Assay for M19 Transcription Factor (Internal Marker) (AID 2282939); conditions: HepG2 Attagene CIS-FACTORIAL M19 internal marker reporter; actives raise or lower the signal
In short: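 Signals come from fluorescence of labelled reporter-specific PCR fragments resolved by capillary electrophoresis, following 24 h treatment of HepG2 cells transfected with cis-promoter reporter units; activity was fitted in both directions relative to DMSO.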

[6] = ATG_ERE_CIS: Attagene CIS-FACTORIAL HepG2 Assay for Estrogen Response Element (ERE) (AID 2282940); conditions: HepG2 ERE cis-reporter, Attagene RNA transcript; actives raise or lower the signal
In short: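 Fluorescence of capillary-separated, FAM-labelled reporter cDNA fragments indicates reporter mRNA levels in HepG2 cells exposed to chemicals for 24 h. Transient transfection with cis-regulated units; data fitted in both directions against DMSO.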

[7] = ATG_Ets_CIS: Attagene CIS-FACTORIAL HepG2 Assay for human Erythroblast Transformation Specific (ETS) (AID 2282941); conditions: HepG2 ETS cis-reporter transcription, actives raise or lower the signal
In short: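 Endogenous transcription factor activity read as reporter mRNA via RT-PCR and capillary electrophoresis, with gain or loss fitted bidirectionally against DMSO. Human HepG2 liver cells, transiently transfected CIS reporter constructs, 24 h exposure.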

[8] = ATG_FoxO_CIS: Attagene CIS-FACTORIAL HepG2 Assay for human Forkhead box O (FoxO) (AID 2282943); conditions: HepG2 Attagene cis-reporter, FoxO element, mRNA; actives raise or lower the signal
In short: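 24 h chemical exposure, HepG2 with transient cis-MRTU transfection. RNA extraction, oligo(dT) RT, reporter-specific PCR, primer-extension labelling, HpaI digestion, CE fragment analysis; bidirectional fit, DMSO baseline.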

[9] = ATG_GATA_CIS: Attagene CIS-FACTORIAL HepG2 Assay for human GATA Binding Protein (AID 2282944); conditions: HepG2 GATA cis-element reporter, Attagene multiplex mRNA; actives raise or lower the signal
In short: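 After transfecting HepG2 cells with multiple cis-regulated reporter units, chemicals are dosed for 24 h; isolated RNA undergoes RT-PCR and fluorescent labeling before capillary electrophoresis, with activity expressed against DMSO.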

[10] = ATG_GLI_CIS: Attagene CIS-FACTORIAL HepG2 Assay for human Zinc Finger Protein GLI1 (AID 2282945); conditions: HepG2, Attagene cis-factorial reporter mRNA, GLI element; actives raise or lower the signal
In short: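 HepG2 cells transiently transfected with cis-promoter multiplexed reporter units report endogenous transcription factor activity. After 24 h chemical exposure, reporter mRNA was quantified by RT-PCR, 6-FAM labelling, HpaI digestion and capillary electrophoresis, with bidirectional fitting against DMSO.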

[11] = ATG_M_06_CIS: Attagene CIS-FACTORIAL HepG2 Assay for M06 Transcription Factor (Internal Marker) (AID 2282950); conditions: HepG2 Attagene CIS-FACTORIAL M06 internal marker reporter; actives raise or lower the signal
In short: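 HepG2 liver cells, 24 h exposure. Reporter transcripts from transfected cis-element constructs quantified by RT-PCR/capillary electrophoresis fluorescence. Bidirectional curve fit against DMSO.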

[12] = target: Hypoxia-inducible factor 1-alpha (Homo sapiens) (UniProt Q16665); assay: ATG_HIF1a_CIS: Attagene CIS-FACTORIAL HepG2 Assay for human Hypoxia Inducible Factor 1 (HIF1A) (AID 2282951); conditions: HepG2 Attagene cis-factorial HIF1a reporter transcription; actives raise or lower the signal
In short: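 RT-PCR/capillary electrophoresis fluorescence readout of reporter transcripts from endogenous-TF-driven cis elements in transfected HepG2 cells, 24 h exposure; activity fitted in both directions against DMSO controls.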

[13] = target: Hepatocyte nuclear factor 6 (Homo sapiens) (UniProt Q9UBC0); assay: ATG_HNF6_CIS: Attagene CIS-FACTORIAL HepG2 Assay for human Hepatocyte Nuclear Factor 6 (HNF6) (AID 2282952); conditions: HepG2 Attagene cis-factorial HNF6 reporter transcription; actives raise or lower the signal
In short: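 First, HepG2 cells were transfected with the multiplexed cis reporter library and dosed with chemical for 24 h. Next, RNA was reverse-transcribed, PCR-amplified and fluorescently labelled. Finally, HpaI-digested fragments were read by capillary electrophoresis.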

[14] = target: Heat shock factor protein 1 (Homo sapiens) (UniProt Q00613); assay: ATG_HSE_CIS: Attagene CIS-FACTORIAL HepG2 Assay for human Heat Shock Transcription Factor 1 (HSE) (AID 2282953); conditions: HepG2 HSE cis-reporter, Attagene RNA transcription; actives raise or lower the signal
In short: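 Endogenous transcription factor activity captured via cis-promoter reporter units transfected into HepG2; treatment lasted 24 h. Fluorescence intensity of reporter fragments analysed with bidirectional curve fitting, DMSO baseline.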

[15] = ATG_MRE_CIS: Attagene CIS-FACTORIAL HepG2 Assay for human Metal Responsive Element (MRE) (AID 2282954); conditions: HepG2 MRE cis-reporter transcription, Attagene multiplex; actives raise or lower the signal
In short: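 Readout: capillary electrophoresis of 6-FAM-labelled, HpaI-digested RT-PCR reporter products. System: HepG2 cells carrying transient multiplexed cis reporters, dosed 24 h. Analysis: bidirectional fit, DMSO baseline.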

[16] = ATG_ISRE_CIS: Attagene CIS-FACTORIAL HepG2 Assay for human Interferon Regulatory Factor 1 (IRF1) binding to an Interferon-Stimulated Response Element (ISRE) (AID 2282948); conditions: HepG2 ISRE cis-reporter (Attagene), mRNA transcription readout; actives raise or lower the signal
In short: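 Endogenous transcription factor activity read as reporter transcript abundance via RT-PCR and capillary electrophoresis. HepG2 cells transiently transfected, 24 h chemical exposure. Gain or loss fitted against DMSO baseline.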

[17] = target: Hepatocyte nuclear factor 3-beta (Homo sapiens) (UniProt Q9Y261); assay: ATG_FoxA2_CIS: Attagene CIS-FACTORIAL HepG2 Assay for human Forkhead box A2 (FOXA2) (AID 2282942); conditions: HepG2 cis-reporter transcription factor activity, 24 h; actives raise or lower the signal
In short: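 Readout: fluorescent reporter transcripts resolved by capillary electrophoresis after RT-PCR. Transiently transfected HepG2, 24 h compound exposure, endogenous TF activity at cis promoter elements. Gain or loss of signal fitted relative to DMSO.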

[18] = ATG_GRE_CIS: Attagene CIS-FACTORIAL HepG2 Assay for human Glucocorticoid Response Elements (GRE) (AID 2282947); conditions: HepG2 GRE cis-reporter, Attagene multiplex mRNA; actives raise or lower the signal
In short: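 HepG2, transient cis-reporter transfection, 24 h. Reporter mRNA: RT-PCR then CE, fluorescence. Fit both directions vs DMSO.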

[19] = ATG_M_32_CIS: Attagene CIS-FACTORIAL HepG2 Assay for M32 Transcription Factor (Internal Marker) (AID 2282949); conditions: HepG2 Attagene cis-factorial M32 reporter, mRNA; actives raise or lower the signal;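 also: background control marker of the multiplexed CIS panel rather than a real target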
In short: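 Transient MRTU transfection of HepG2; 24 h compound treatment; TriZol RNA, oligo(dT) RT, reporter PCR, 6-FAM primer extension, HpaI cut, CE. Gain/loss of signal vs DMSO.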

[20] = target: Bile acid receptor (Homo sapiens) (UniProt Q96RI1); assay: ATG_IR1_CIS: Attagene CIS-FACTORIAL HepG2 Assay for human Nuclear Receptor Subfamily 1 Group H Member 4 (NR1H4), IR1 submotif (AID 2282946); conditions: IR1 reporter transcription, actives raise or lower the signal
In short: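 Readout: reporter transcript levels by RT-PCR with fluorescent capillary electrophoresis, from HepG2 cells transiently transfected with multiplexed cis-regulated reporters and dosed 24 h. Gain- or loss-of-signal fitted versus DMSO negative control.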

Measured: AC50

Bile acid receptor (Homo sapiens), sequence (Q96RI1 whole entry, looked up): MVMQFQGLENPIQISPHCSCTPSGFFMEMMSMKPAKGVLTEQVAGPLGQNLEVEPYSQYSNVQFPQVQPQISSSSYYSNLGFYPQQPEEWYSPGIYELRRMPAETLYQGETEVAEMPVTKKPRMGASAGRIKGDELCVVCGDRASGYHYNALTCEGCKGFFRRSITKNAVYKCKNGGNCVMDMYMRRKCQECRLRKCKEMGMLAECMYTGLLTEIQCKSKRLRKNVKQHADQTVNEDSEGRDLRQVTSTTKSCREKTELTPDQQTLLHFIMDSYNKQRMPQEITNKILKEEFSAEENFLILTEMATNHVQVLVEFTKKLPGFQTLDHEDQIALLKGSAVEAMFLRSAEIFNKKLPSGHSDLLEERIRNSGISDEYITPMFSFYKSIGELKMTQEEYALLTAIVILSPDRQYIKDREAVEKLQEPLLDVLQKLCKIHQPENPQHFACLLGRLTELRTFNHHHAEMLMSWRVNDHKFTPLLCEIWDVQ
Hepatocyte nuclear factor 6 (Homo sapiens), sequence (Q9UBC0 whole entry, looked up, the tested form may be a part): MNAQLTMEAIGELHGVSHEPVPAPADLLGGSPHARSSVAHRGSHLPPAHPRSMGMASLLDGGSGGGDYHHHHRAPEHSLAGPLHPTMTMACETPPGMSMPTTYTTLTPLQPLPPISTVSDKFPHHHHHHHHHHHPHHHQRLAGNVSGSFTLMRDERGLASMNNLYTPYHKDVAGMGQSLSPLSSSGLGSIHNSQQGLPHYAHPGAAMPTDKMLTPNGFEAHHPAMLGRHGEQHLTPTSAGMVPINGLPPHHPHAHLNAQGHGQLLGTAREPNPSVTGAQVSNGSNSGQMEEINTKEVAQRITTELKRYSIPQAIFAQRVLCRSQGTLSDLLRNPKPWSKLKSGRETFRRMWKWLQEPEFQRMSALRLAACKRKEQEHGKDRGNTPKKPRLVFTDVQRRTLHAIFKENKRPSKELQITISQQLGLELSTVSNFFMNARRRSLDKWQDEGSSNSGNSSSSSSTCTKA
Hypoxia-inducible factor 1-alpha (Homo sapiens), sequence (Q16665 whole entry, looked up): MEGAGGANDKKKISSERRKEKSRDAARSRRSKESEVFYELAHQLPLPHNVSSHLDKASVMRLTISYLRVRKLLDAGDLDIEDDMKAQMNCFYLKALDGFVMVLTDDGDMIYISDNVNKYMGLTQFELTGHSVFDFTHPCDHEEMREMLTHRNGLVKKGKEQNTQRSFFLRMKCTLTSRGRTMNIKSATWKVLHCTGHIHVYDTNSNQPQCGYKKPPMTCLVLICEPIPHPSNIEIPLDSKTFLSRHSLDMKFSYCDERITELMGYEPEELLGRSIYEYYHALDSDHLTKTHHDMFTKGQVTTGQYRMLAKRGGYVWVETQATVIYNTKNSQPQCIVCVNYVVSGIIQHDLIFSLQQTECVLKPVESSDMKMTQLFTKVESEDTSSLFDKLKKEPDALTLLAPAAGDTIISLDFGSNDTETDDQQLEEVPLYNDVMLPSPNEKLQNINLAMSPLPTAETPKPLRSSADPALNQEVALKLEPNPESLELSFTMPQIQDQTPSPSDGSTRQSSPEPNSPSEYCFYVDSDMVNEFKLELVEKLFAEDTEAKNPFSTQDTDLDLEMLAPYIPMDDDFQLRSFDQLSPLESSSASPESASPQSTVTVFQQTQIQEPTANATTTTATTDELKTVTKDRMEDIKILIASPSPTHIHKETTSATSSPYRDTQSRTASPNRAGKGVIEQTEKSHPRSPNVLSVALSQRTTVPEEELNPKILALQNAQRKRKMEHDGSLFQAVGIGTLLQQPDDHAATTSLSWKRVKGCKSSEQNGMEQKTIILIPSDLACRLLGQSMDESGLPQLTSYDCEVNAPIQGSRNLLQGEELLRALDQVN
Transcription factor E2F1 (Homo sapiens), sequence (Q01094 whole entry, looked up): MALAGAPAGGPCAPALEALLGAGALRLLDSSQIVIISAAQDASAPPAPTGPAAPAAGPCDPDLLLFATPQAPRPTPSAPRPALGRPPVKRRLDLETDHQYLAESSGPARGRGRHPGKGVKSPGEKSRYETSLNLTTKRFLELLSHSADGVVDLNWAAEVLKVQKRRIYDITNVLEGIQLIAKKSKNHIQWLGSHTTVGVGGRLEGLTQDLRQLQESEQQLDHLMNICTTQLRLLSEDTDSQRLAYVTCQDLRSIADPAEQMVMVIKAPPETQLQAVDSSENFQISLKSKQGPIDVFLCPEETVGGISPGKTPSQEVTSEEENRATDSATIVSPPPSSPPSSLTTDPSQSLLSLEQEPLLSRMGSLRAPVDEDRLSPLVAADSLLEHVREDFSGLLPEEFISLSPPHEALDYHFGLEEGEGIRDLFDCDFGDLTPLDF
Heat shock factor protein 1 (Homo sapiens), sequence (Q00613 whole entry, looked up, the tested form may be a part): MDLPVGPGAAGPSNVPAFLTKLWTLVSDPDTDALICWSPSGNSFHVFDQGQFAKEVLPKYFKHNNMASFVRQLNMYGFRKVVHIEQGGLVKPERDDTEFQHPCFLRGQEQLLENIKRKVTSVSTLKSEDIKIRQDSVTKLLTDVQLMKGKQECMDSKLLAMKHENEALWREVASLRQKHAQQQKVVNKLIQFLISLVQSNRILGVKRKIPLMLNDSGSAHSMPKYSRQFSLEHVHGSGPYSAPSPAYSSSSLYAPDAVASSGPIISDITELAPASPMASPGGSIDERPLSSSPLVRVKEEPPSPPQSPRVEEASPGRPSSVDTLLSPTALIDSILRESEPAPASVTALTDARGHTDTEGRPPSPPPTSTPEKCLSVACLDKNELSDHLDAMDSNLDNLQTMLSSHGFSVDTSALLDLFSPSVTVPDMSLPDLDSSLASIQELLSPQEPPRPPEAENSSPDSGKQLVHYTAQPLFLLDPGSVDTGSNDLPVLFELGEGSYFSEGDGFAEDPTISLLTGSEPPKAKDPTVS
Hepatocyte nuclear factor 3-beta (Homo sapiens), sequence (Q9Y261 whole entry, looked up): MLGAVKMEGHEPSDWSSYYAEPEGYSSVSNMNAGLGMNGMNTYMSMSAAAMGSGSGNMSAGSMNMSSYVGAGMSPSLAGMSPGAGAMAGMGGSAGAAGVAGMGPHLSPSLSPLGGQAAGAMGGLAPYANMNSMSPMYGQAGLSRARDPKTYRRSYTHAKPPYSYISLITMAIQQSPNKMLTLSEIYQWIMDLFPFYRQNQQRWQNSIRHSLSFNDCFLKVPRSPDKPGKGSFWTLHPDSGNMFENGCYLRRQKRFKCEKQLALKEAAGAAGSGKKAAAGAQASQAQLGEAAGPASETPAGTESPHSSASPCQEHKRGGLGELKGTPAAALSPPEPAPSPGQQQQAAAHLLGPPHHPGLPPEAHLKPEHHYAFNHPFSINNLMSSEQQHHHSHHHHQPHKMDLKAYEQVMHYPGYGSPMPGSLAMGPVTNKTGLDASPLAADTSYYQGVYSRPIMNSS

OCCC(F)(F)C(F)(F)C(F)(F)C(F)(F)C(F)(F)C(F)(F)C(F)(F)C(F)(F)F
active: [2] 261 µM | [4] 26.5 µM and 150 µM | [6] 9.11 µM and 8.41 µM | [7] 50.7 µM and 150 µM | [10] 59.2 µM | [13] 171 µM | [14] 55.7 µM and 234 µM | [15] 47.3 µM and 150 µM
inactive: [1] | [2] | [3] | [5] | [8] | [9] | [10] | [11] | [12] | [13]

CCCCCCCCCCCCCCCS(=O)(=O)Oc1ccccc1
not listed: [17] | [18] | [19] | [20]
inactive: all other assays above

O=C(O)c1ccccc1C(c1ccc(O)cc1)c1ccc(O)cc1
active: [6] 62.7 µM [middle of 4 runs]
not listed: [20]
inactive: all other assays above

COc1ccc([N+](=O)[O-])cc1N
not listed: [17] | [19] | [20]
inactive: all other assays above

COCC(C)OCC(C)O (stereo not given)
not listed: [16] | [18]
inactive: all other assays above

CCC(=C(c1ccc(O)cc1)c1ccc(OCCN(C)C)cc1)c1ccccc1
active: [1] 10.8 µM | [2] 9.17 µM and 7.1 µM and 3.43 µM | [3] 11.7 µM | [4] 9.87 µM and 10.8 µM | [5] 10.7 µM | [9] 10.5 µM | [10] 11.2 µM | [11] 11.7 µM | [12] 4.12 µM | [13] 11.1 µM | [14] 12.1 µM and 12.3 µM | [15] 7.1 µM and 9.34 µM
inactive: [1] | [2] | [3] | [4] | [5] | [6] | [7] | [17] | [8] | [9] | [10] | [11] | [12] | [13] | [14] | [15]

CCCCCCCCC(=O)O
not listed: [16] | [19] | [20]
inactive: all other assays above

CCCCCCCCCCCCc1ccccc1S(=O)(=O)O
not listed: [18]
inactive: all other assays above

CCCCCCCCCCCCCC[N+](C)(C)C
active: [4] 11.1 µM | [15] 8.9 µM
inactive: [1] | [2] | [3] | [4] | [6] | [7] | [17] | [8] | [9] | [10] | [18] | [16] | [19] | [11] | [12] | [13] | [14] | [15]

CN(C)C=O
not listed: [16] | [18] | [19]
inactive: all other assays above

O=C(O)Cc1cc(I)c(Oc2cc(I)c(O)c(I)c2)c(I)c1
inactive: [1] | [2] | [3] | [6] | [7] | [8] | [9] | [10] | [11] | [12] | [13]
active: [2] 113 µM | [4] 22.5 µM and 36.5 µM | [7] 38.1 µM | [8] 46.7 µM | [9] 115 µM | [10] 67 µM | [14] 40.5 µM and 44.9 µM | [15] 32.7 µM and 54.7 µM

c1ccc2c(c1)Cc1ccccc1-2
active: [6] 100 µM
inactive: all other assays above

Oc1cc2ccccc2c2ccccc12
not listed: [17] | [19] | [20]
inactive: all other assays above
